Measured values: PubChem BioAssay AID1159580 (chemical genetic matrix, 2015)
Hit rate of the full screen: of about 5,500 compounds, about 2,000 (36%) were called active. Another 18% or so got no clear call; they are omitted. No stated cut-off is given here; in the data, active means normalized growth mostly below about 0.91 (no sharp cut-off); inconclusive means no clear call, values can overlap the other calls; inactive means mostly above about 0.92. This is one part of the list.

Experiment: chemical genetic growth profiling, strain panel (AID 1159580);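 further: tested at 20 µM; growth read once vehicle control cultures reached saturation at 30 °C; 1 = growth at the plate median or of vehicle wells; lower values mean less growth of the strain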
Conditions: growth OD

Measured: normalized growth

CC(=O)N[C@@H](Cc1c[nH]c2ccccc12)C(N)=O
inactive: S. cerevisiae deletion strains, locus YJR075W, strain HOC1, hits give low values 0.959 | S. cerevisiae deletion strains, locus YKL009W, strain mrt4, hits give low values 1.01 | S. cerevisiae deletion strains, locus YKL068W, hits give low values 0.988 | S. cerevisiae deletion strains, locus YKL085W, strain MDH1 (second series), hits give low values 1.01 | S. cerevisiae deletion strains, locus YKL085W, strain MDH1, hits give low values 1.01 | S. cerevisiae deletion strains, locus YKL160W, strain elf1, hits give low values 1.02 | S. cerevisiae deletion strains, locus YKL190W, strain CNB1, hits give low values 0.979 | S. cerevisiae deletion strains, locus YKR001C, strain vps1, hits give low values 1.01 | S. cerevisiae deletion strains, locus YKR026C, strain gcn3, hits give low values 1.03 | S. cerevisiae deletion strains, locus YKR091W, strain srl3, hits give low values 1.01 | S. cerevisiae deletion strains, locus YLL001W, strain dnm1, hits give low values 1.03 | S. cerevisiae deletion strains, locus YLL026W, hits give low values 1.02 | S. cerevisiae deletion strains, locus YLL041C, strain sdh2, hits give low values 1.02 | S. cerevisiae deletion strains, locus YLR027C, strain aat2, hits give low values 1.03 | S. cerevisiae deletion strains, locus YLR039C, strain RIC1, hits give low values 0.972 | S. cerevisiae deletion strains, locus YLR058C, strain SHM2, hits give low values 0.993 | S. cerevisiae deletion strains, locus YLR102C, strain apc9, hits give low values 0.999 | S. cerevisiae deletion strains, locus YLR113W, strain HOG1, hits give low values 1.01 | S. cerevisiae deletion strains, locus YLR221C, strain rsa3, hits give low values 0.996 | S. cerevisiae deletion strains, locus YLR258W, strain gsy2, hits give low values 1.02 | S. cerevisiae deletion strains, locus YLR262C, strain YPT6 (second series), hits give low values 1.02 | S. cerevisiae deletion strains, locus YLR262C, strain YPT6, hits give low values 0.938 | S. cerevisiae deletion strains, locus YLR268W, strain sec22, hits give low values 0.96 | S. cerevisiae deletion strains, locus YLR320W, strain mms22, hits give low values 1.01 | S. cerevisiae deletion strains, locus YLR330W, strain CHS5, hits give low values 0.996 | S. cerevisiae deletion strains, locus YLR342W, strain FKS1 (second series), hits give low values 1.07 | S. cerevisiae deletion strains, locus YLR342W, strain FKS1, hits give low values 1.05 | S. cerevisiae deletion strains, locus YLR357W, strain rsc2, hits give low values 1.04 | S. cerevisiae deletion strains, locus YLR370C, strain arc18, hits give low values 1.02 | S. cerevisiae deletion strains, locus YLR371W, strain rom2, hits give low values 1.01 | S. cerevisiae deletion strains, locus YLR384C, strain iki3, hits give low values 1.03 | S. cerevisiae deletion strains, locus YLR418C, strain cdc73, hits give low values 0.984 | S. cerevisiae deletion strains, locus YML016C, strain PPZ1, hits give low values 0.995 | S. cerevisiae deletion strains, locus YML032C, strain rad52, hits give low values 1 | S. cerevisiae deletion strains, locus YML120C, strain ndi1, hits give low values 1.03 | S. cerevisiae deletion strains, locus YML124C, strain tub3, hits give low values 1.01 | S. cerevisiae deletion strains, locus YMR058W, strain fet3, hits give low values 0.997 | S. cerevisiae deletion strains, locus YMR078C, strain ctf18, hits give low values 1 | S. cerevisiae deletion strains, locus YMR125W, strain sto1, hits give low values 1.1 | S. cerevisiae deletion strains, locus YMR129W, hits give low values 1.02 | S. cerevisiae deletion strains, locus YMR205C, strain PFK2, hits give low values 1.02 | S. cerevisiae deletion strains, locus YMR223W, strain ubp8, hits give low values 1.01 | S. cerevisiae deletion strains, locus YMR231W, strain pep5, hits give low values 1.02 | S. cerevisiae deletion strains, locus YMR263W, strain SAP30, hits give low values 0.955 | S. cerevisiae deletion strains, locus YMR307W, strain GAS1, hits give low values 1.08 | S. cerevisiae deletion strains, locus YNL067W, strain RPL9B, hits give low values 0.966 | S. cerevisiae deletion strains, locus YNL071W, strain lat1, hits give low values 1.01 | S. cerevisiae deletion strains, locus YNL128W, strain TEP1, hits give low values 0.94 | S. cerevisiae deletion strains, locus YNL153C, strain GIM3, hits give low values 0.97 | S. cerevisiae deletion strains, locus YNL183C, strain NPR1, hits give low values 0.914 | S. cerevisiae deletion strains, locus YNL209W, strain ssb2, hits give low values 1.01 | S. cerevisiae deletion strains, locus YNL233W, strain BNI4, hits give low values 0.993 | S. cerevisiae deletion strains, locus YNL248C, strain rpa49, hits give low values 0.992 | S. cerevisiae deletion strains, locus YNL250W, strain rad50, hits give low values 0.989 | S. cerevisiae deletion strains, locus YNL271C, strain bni1, hits give low values 0.996 | S. cerevisiae deletion strains, locus YNL298W, strain CLA4, hits give low values 0.994 | S. cerevisiae deletion strains, locus YNL307C, strain MCK1, hits give low values 1.02 | S. cerevisiae deletion strains, locus YNL322C, strain KRE1 (second series), hits give low values 1.03 | S. cerevisiae deletion strains, locus YNL322C, strain KRE1, hits give low values 0.978 | S. cerevisiae deletion strains, locus YNR049C, strain mso1, hits give low values 1.02 | S. cerevisiae deletion strains, locus YNR052C, strain pop2, hits give low values 1.01 | S. cerevisiae deletion strains, locus YOL006C, strain TOP1, hits give low values 0.943 | S. cerevisiae deletion strains, locus YOL012C, strain htz1 0.796 | S. cerevisiae deletion strains, locus YOL147C, strain pex11, hits give low values 1 | S. cerevisiae deletion strains, locus YOR001W, strain rrp6, hits give low values 1.04 | S. cerevisiae deletion strains, locus YOR061W, strain CKA2, hits give low values 0.969 | S. cerevisiae deletion strains, locus YOR069W, strain VPS5, hits give low values 1 | S. cerevisiae deletion strains, locus YOR070C, strain gyp1, hits give low values 1.01 | S. cerevisiae deletion strains, locus YOR080W, strain dia2, hits give low values 1.03 | S. cerevisiae deletion strains, locus YOR083W, strain WHI5, hits give low values 1.03 | S. cerevisiae deletion strains, locus YOR106W, strain vam3, hits give low values 1.01 | S. cerevisiae deletion strains, locus YOR136W, strain idh2, hits give low values 1.01 | S. cerevisiae deletion strains, locus YOR144C, strain elg1, hits give low values 0.995 | S. cerevisiae deletion strains, locus YOR184W, strain ser1, hits give low values 1.02 | S. cerevisiae deletion strains, locus YOR231W, strain MKK1, hits give low values 1.01 | S. cerevisiae deletion strains, locus YOR265W, strain rbl2, hits give low values 1.03 | S. cerevisiae deletion strains, locus YOR270C, strain vph1, hits give low values 1 | S. cerevisiae deletion strains, locus YOR290C, strain snf2, hits give low values 1.01 | S. cerevisiae deletion strains, locus YOR316C, strain cot1, hits give low values 1 | S. cerevisiae deletion strains, locus YPL051W, strain arl3, hits give low values 1.02 | S. cerevisiae deletion strains, locus YPL055C, strain LGE1, hits give low values 0.932 | S. cerevisiae deletion strains, locus YPL078C, strain atp4, hits give low values 1.02 | S. cerevisiae deletion strains, locus YPL106C, strain sse1, hits give low values 1.04 | S. cerevisiae deletion strains, locus YPL240C, strain hsp82, hits give low values 1.02 | S. cerevisiae deletion strains, locus YPL241C, strain CIN2, hits give low values 0.989 | S. cerevisiae deletion strains, locus YPL256C, strain CLN2, hits give low values 0.999 | S. cerevisiae deletion strains, locus YPR119W, strain clb2, hits give low values 1 | S. cerevisiae deletion strains, locus YPR141C, strain kar3, hits give low values 0.981 | S. cerevisiae deletion strains, locus YPR163C, strain tif3, hits give low values 1.01 | S. cerevisiae deletion strains, locus YPR167C, strain met16, hits give low values 0.991 | S. cerevisiae deletion strains, strain wtn01, hits give low values 1 | S. cerevisiae strains, strain wild type, hits give low values 0.995
